From PubChem BioAssay (NCI) come the findings set out here.

SMILES strings stand for the structures. This is part of a sample that, as a whole, favours compounds with a hit. Of some 83,000 tested, about 20% had one in any assay.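 Percent growth is the endpoint: 0 to 100 indicates growth inhibition (40 means 60% inhibition), 0 means no net growth, and negative values indicate cell death.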 A number with no mark means an inactive call. Active and inactive are the calls of the source. The calls were made as follows: active = growth percent below 10; inactive = the rest.

Some test systems named below: NCI-H23 lung; NCI-H226 lung; NCI-H322M lung; HOP-62 NSCLC; NCI-H460 lung; HOP-92 NSCLC; NCI-H522 lung; A549/ATCC NSCLC; 786-0 renal; COLO 205 colon.
What all share (assay): NCI-60 one-dose screen, 48 h (100 = growth as untreated, 0 = no growth, -100 = all killed)
What all share (conditions): 10 µM unless noted

As to `Cc1ccc(/C=N/Nc2nc(Nc3ccccc3)nc(-n3nc(C)cc3C)n2)cc1`, the growth in the assay on NCI-H23 lung was 54.8%; in the assay on NCI-H226 lung, 46.9%; in the assay on NCI-H322M lung it was 27%; in the assay with HOP-62 NSCLC, 73.3%; with NCI-H460 lung, 6.72% (active); in the assay on HOP-92 NSCLC it was 60.7%. Further, the growth with NCI-H522 lung is 15.7%; in the assay on A549/ATCC NSCLC it was 26.2%; in the assay on 786-0 renal, 44.4%; in the assay on COLO 205 colon, 30.6%.
For the compound `Fc1ccc(Nc2nc3nonc3nc2Nc2ccc(I)cc2)cc1`, the growth in the assay with NCI-H23 lung was -19.5% (active); in the assay on NCI-H226 lung it was -17.5% (active); in the assay with NCI-H322M lung, 1.66% (active); with HOP-62 NSCLC it was -23.7% (active); with NCI-H460 lung, 2.95% (active); with HOP-92 NSCLC, -25.9% (active). For the same compound, the growth with NCI-H522 lung is -20.2% (active); in the assay with A549/ATCC NSCLC, 2.73% (active); with 786-0 renal, -11.1% (active); in the assay with COLO 205 colon it was -64.4% (active).
On to `COc1ccc2c3c([nH]c2c1)C(=O)c1nc(C)ccc1C3=O`, for which the growth in the assay on NCI-H23 lung was 3.17% (active); in the assay on NCI-H226 lung, 66.1%; with NCI-H322M lung it was 43.4%; in the assay with HOP-62 NSCLC, 46.6%; with NCI-H460 lung, -34.9% (active); in the assay on HOP-92 NSCLC it was 86%. The growth with NCI-H522 lung is 56%; in the assay on A549/ATCC NSCLC, -11.9% (active); with 786-0 renal it was 79.7%; in the assay on COLO 205 colon, 63.2%.
In the case of `CC/C(=C(/c1ccc(Cl)cc1)c1ccc(OCCN2CCCC2)cc1)c1ccc(OC)cc1`, the growth in the assay with NCI-H23 lung is 52.9%; in the assay with NCI-H226 lung, 89%; in the assay with NCI-H322M lung, 79.7%; in the assay on HOP-62 NSCLC it was 92.6%; in the assay on NCI-H460 lung, 37.6%; in the assay on HOP-92 NSCLC, 67%. Further, the growth is 82.7% in the assay with NCI-H522 lung, 61.9% with A549/ATCC NSCLC, 71.9% with 786-0 renal and 64.7% in the assay on COLO 205 colon.
In the case of `CCOC(=O)c1[nH]c(=O)c2c(C)nc(-c3ccccc3)cc2c1O`, the growth in the assay on NCI-H23 lung is 105%; with NCI-H226 lung, 93%; with NCI-H322M lung, 118%; in the assay with HOP-62 NSCLC, 124%; in the assay on NCI-H460 lung, 102%; in the assay on HOP-92 NSCLC, 78.5%. In addition, the growth in the assay on NCI-H522 lung was 92.7%; in the assay on A549/ATCC NSCLC, 101%; in the assay with 786-0 renal, 112%; in the assay on COLO 205 colon, 117%.
As to `CCOC(=O)c1cc2c(=O)oc3ccccc3c2oc1=O`, the growth in the assay on NCI-H23 lung is 112%; with NCI-H226 lung it was 101%; in the assay on NCI-H322M lung, 100%; in the assay on HOP-62 NSCLC, 120%; in the assay on NCI-H460 lung it was 111%; with HOP-92 NSCLC, 49.4%. In addition, the growth with NCI-H522 lung is 92.1%; with A549/ATCC NSCLC, 105%; with 786-0 renal, 111%; in the assay with COLO 205 colon, 129%.
Take `N#Cc1c(-c2ccc(Cl)cc2)nc(SCC(=O)NC2=NN=C(c3ccccc3)CS2)[nH]c1=O`: the growth is 76.3% in the assay with NCI-H23 lung; 106% in the assay on NCI-H226 lung; 89.7% with NCI-H322M lung; 68.9% in the assay on HOP-62 NSCLC; 110% in the assay on NCI-H460 lung; 58.2% in the assay on HOP-92 NSCLC. The growth was 66.4% in the assay with NCI-H522 lung, 90.6% in the assay on A549/ATCC NSCLC, 93% in the assay on 786-0 renal and 80.7% in the assay on COLO 205 colon.
As to `Clc1ccc2c(c1)N(c1ncnc3ccc(-c4cnc5[nH]ncc5c4)cc13)CC2`, the growth in the assay on NCI-H23 lung was 52.5%; in the assay with NCI-H226 lung, 24.4%; in the assay on NCI-H322M lung, 11.8%; in the assay with HOP-62 NSCLC it was 24.4%; with NCI-H460 lung, 20.1%; in the assay with HOP-92 NSCLC, -1.84% (active). Besides, the growth in the assay with NCI-H522 lung is 40.2%; in the assay with A549/ATCC NSCLC it was 6.23% (active); with 786-0 renal, 18.1%; in the assay with COLO 205 colon, 31.1%.
With `Cc1ccc(-n2c(=S)[nH]c3sc4c(c3c2=O)CCC(=O)C4)cc1`, the growth was 68.7% in the assay on NCI-H23 lung; 83.4% in the assay on NCI-H226 lung; 89.5% in the assay with NCI-H322M lung; 63.6% in the assay on HOP-62 NSCLC; 17.2% in the assay with NCI-H460 lung; 57% with HOP-92 NSCLC. Also, the growth in the assay on NCI-H522 lung is 10.2%; with A549/ATCC NSCLC it was 51.8%; in the assay on 786-0 renal, 29.5%; in the assay with COLO 205 colon, 81.6%.
Regarding `CCCc1cc(NC)nc(S(=O)(=O)CC)n1`, the growth was 102% in the assay on NCI-H23 lung; 108% in the assay on NCI-H226 lung; 106% in the assay with NCI-H322M lung; 110% with HOP-62 NSCLC; 110% in the assay with NCI-H460 lung; 108% in the assay with HOP-92 NSCLC. Moreover, the growth with NCI-H522 lung was 95.9%; with A549/ATCC NSCLC, 105%; in the assay with 786-0 renal it was 101%; in the assay with COLO 205 colon, 120%.
Turning to `CC1=Nc2cnc(Nc3ccc(OCCN4CCCC4)cc3)nc2Nc2ccccc21`, the growth is 80.4% in the assay with NCI-H23 lung; 77.8% in the assay with NCI-H226 lung; 44.6% in the assay with NCI-H322M lung; 86.4% in the assay with HOP-62 NSCLC; 64.2% in the assay with NCI-H460 lung; 43.2% in the assay on HOP-92 NSCLC. For the same compound, the growth in the assay on NCI-H522 lung is 73.9%; in the assay on A549/ATCC NSCLC, 86.5%; in the assay on 786-0 renal, 54%; with COLO 205 colon it was 72.2%.
Take `N#Cc1c(NC(=O)c2ccccc2)sc2c1CCC(=O)C2`: the growth was 5.05% (active) in the assay with NCI-H23 lung; 14.7% with NCI-H226 lung; 71.9% with NCI-H322M lung; 40.7% in the assay on HOP-62 NSCLC; 16.3% with NCI-H460 lung; -22.9% (active) in the assay on HOP-92 NSCLC. In addition, the growth was -12.7% (active) with NCI-H522 lung, 52.7% in the assay on A549/ATCC NSCLC, 25.9% in the assay on 786-0 renal and -46.4% (active) with COLO 205 colon.
In the case of `O=C(Nn1c2c(sc1=Nc1ccccc1)C(=O)c1ccccc1C2=O)c1cc2ccc1CCc1ccc(cc1)CC2`, the growth in the assay with NCI-H23 lung was 30.6%; with NCI-H226 lung, 51.2%; in the assay with NCI-H322M lung, 99.8%; in the assay with HOP-62 NSCLC, 66.4%; in the assay with NCI-H460 lung it was 71.9%; in the assay with HOP-92 NSCLC it was 107%. Besides, the growth with NCI-H522 lung is 68%; with A549/ATCC NSCLC it was 64%; with 786-0 renal it was 81%; with COLO 205 colon it was 102%.
